From PubChem BioAssay
RXFP1 agonist: qHTS Assay for Agonists of the Relaxin Receptor RXFP1; AID 2676, 2010; Potency, µM (top dose mostly 57.5 µM), most hits filed as activators; Relaxin receptor 1 (Homo sapiens), Q9HBX9; 370,000 tested, 0.3% active; HEK293T-RXFP1 cAMP TR-FRET, 30 min; response scale: percent of porcine relaxin response, buffer zero; active = well fitted activation curve with a large enough effect; inconclusive = small, poorly fitted or top-dose-only effect; also: nearly all actives have a fitted effect of over 60% in size
Target sequence (Q9HBX9 whole entry, looked up): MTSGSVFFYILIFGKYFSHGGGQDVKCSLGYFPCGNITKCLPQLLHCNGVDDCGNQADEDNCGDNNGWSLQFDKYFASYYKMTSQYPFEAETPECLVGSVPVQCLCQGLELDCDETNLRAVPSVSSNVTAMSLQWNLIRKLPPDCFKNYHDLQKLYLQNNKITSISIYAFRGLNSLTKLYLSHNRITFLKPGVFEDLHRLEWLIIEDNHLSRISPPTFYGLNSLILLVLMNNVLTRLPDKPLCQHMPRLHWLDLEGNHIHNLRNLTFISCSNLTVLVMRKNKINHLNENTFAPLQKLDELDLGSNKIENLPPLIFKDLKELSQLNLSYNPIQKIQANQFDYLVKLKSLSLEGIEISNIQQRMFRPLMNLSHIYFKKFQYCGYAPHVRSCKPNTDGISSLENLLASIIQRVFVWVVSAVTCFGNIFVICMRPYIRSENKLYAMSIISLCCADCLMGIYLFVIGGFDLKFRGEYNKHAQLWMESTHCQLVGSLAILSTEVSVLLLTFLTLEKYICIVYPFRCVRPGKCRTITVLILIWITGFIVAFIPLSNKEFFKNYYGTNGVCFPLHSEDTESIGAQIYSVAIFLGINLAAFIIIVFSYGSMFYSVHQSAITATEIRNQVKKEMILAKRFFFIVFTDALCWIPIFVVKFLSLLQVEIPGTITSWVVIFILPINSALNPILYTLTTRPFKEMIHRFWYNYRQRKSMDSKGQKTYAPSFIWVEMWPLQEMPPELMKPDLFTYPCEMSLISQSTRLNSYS
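HEK293T cells stably expressing RXFP1 were pretreated with the PDE4 inhibitor Ro 20174, exposed to compounds for 30 min at 37C, lysed, and cAMP was read by TR-FRET. Data normalized to buffer (basal) and 29 nM porcine relaxin (100%).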
gsp ag: qHTS for Agonist of gsp, the Etiologic Mutation Responsible for Fibrous Dysplasia/McCune-Albright Syndrome: qHTS. 340,000 tested, 0.13% active. AID 624287, 2012. gsp mutant cells, cAMP HTRF, 30 min. Potency, µM (doses to about 76.9 µM), most hits filed as activators; active = well fitted activation curve with a large enough effect; inconclusive = small, poorly fitted or top-dose-only effect, or another doubt; inactive = no such curve, though single readings can be large or run the other way; cell line not stated here;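 also: phosphodiesterase inhibitor Ro 20-1724 added with compounds to block cAMP breakdown; nearly all actives have a fitted effect of over 60% in size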
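Cells in DMEM/10% FBS with G418 were pretreated with compounds in DMSO plus […] (300 uM stock) for 30 min at 37C. cAMP was measured by HTRF (cAMP-d2 plus anti-cAMP antibody-K) after 30 min at room temperature.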
TSHR antag: Antagonists of the Thyroid Stimulating Hormone Receptor: HTS campaign; Thyrotropin receptor (Homo sapiens), P16473; TSHR-expressing cells, TSH-stimulated cAMP HTRF, 2 h; stronger effect = lower value; activity change, negative = inhibition, % at 11.5 µM; 330,000 tested, 0.2% active; AID 504810, 2011;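 active = activity change below a set negative limit, meaning inhibition stronger than a set level, cut at about -70% in these data; inconclusive = activity change between two set negative limits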
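Freshly harvested TSHR cells receive pin-tooled compound, then EC80 TSH at 4nM final. After 2 hours at 37 deg C, antibody in lysis buffer and cAMP-d2 are added; 30 minutes at ambient temperature precede the HTRF read.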
RXFP1 antagonist: qHTS Assay for Antagonists of the Relaxin Receptor RXFP1. 350,000 tested, 0.59% active. activity change, negative = inhibition, % at 57.5 µM. HEK293-RXFP1, relaxin-stimulated cAMP HTRF, 30 min; stronger effect = lower value;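 active = activity change of -60% or lower, but not beyond a set lower limit; inconclusive = change between -60% and -40%, or beyond the set limit; inactive = change above -40%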
gsp antag: qHTS for Antagonists of gsp, the Etiologic Mutation Responsible for Fibrous Dysplasia/McCune-Albright Syndrome: qHTS | 340,000 tested, 0.4% active | gsp-mutant cells, cAMP HTRF, 30 min | Potency, µM (highest dose often 76.9 µM), hits mostly inhibitors; calls by dose curve; cell line not stated here;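 also: intracellular cAMP measured with PDE inhibitor Ro 20-1724 present during compound exposure; nearly all actives have a fitted effect of over 65% in size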
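HTRF cAMP read-out (cAMP-d2 plus anti-cAMP antibody-K in lysis buffer, 30 min RT). Before lysis, cells are exposed to compounds with […] for 30 min at 37C in DPBS containing Ca/Mg, BSA and Tween 20.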
A number is an active result; - = inactive; ? = inconclusive; . = not tested or not shown; [ ] = another dose, or the depositor's remark. Most compounds without a hit are left out; they make up all but 1% or so of the library.

SMILES | RXFP1 agonist | gsp ag | TSHR antag | RXFP1 antagonist | gsp antag
CCC1(C(=O)O)NC(c2cc(OC)ccc2O)C2C(=O)N(Cc3ccccc3)C(=O)C21 (stereo not given) | - | - | - | . | -
COc1ccc(S(=O)(=O)N2CCOC23CCN(C(=O)c2ccc(Cl)cc2Cl)CC3)cc1 | - | - | -115.0 | - | ?
COc1ccc(OCC(O)CN(CCO)CC(O)Cn2ccc3ccccc32)cc1 (stereo not given) | - | -[15.4 µM] | - | -63.7 | -
Cc1ccc(Cl)cc1N1CCN(CCCNC(=O)C2COc3ccccc3C2)CC1 (stereo not given) | - | . | . | - | .
CCOc1ccc(CNC(=O)c2oc3c(c2C)-c2nn(Cc4cccc(Cl)c4)cc2CC3)cc1 | - | . | . | -78 | .
Fc1ccc(Br)cc1C1C=C(c2ccc(Br)s2)Nc2ncnn21 (stereo not given) | - | - | - | -68.2 | ?
CCOC(=O)c1ccc(Nc2cc(C)nc(C)c2C(=O)OCC)cc1 | - | - | - | - | -
O=C(Nc1cccc(-c2cnc3ccccc3n2)c1)C1CC(=O)N(c2ccccc2)C1 (stereo not given) | - | -[15.4 µM] | - | -73 | ?
CCN1/C(=C\C(=S)Nc2ccccc2)Sc2ccccc21 | - | -[15.4 µM] | - | - | -
Cc1cccc(Nc2nc3c(s2)CCCC3)c1 | - | - | - | - | -
CCc1cccc(NC(=O)c2coc(=O)c3ccccc23)c1 | - | . | . | . | .
O=C(NCC(c1ccco1)N1CCc2ccccc21)C(=O)Nc1ccccc1 (stereo not given) | - | -[15.4 µM] | - | -66.0 | -
COC(=O)c1ccc(CN2C(=O)NC(Cc3c[nH]c4ccccc34)C2=O)cc1 (stereo not given) | - | -[15.4 µM] | -98 | - | -
Cc1ccccc1OCC(=O)NNC(=O)Nc1ccc(Cl)cc1 | - | - | - | - | -
CCOc1ccccc1CN1CCc2nc(N3CCN(c4ccccc4F)CC3)ncc2C1 | - | . | . | -60 | .
CCCC(=O)Nc1nc(C)c(C(C)=O)s1 | 17.8µM | ? | - | - | -
Cc1onc(-c2ccccc2Cl)c1C(=O)Oc1ccc(Cl)cc1Cl | - | . | . | -78 | .
CCOC(=O)N1CCN(C(=O)CCS(=O)(=O)c2ccc3c(c2)CC(C)N3C(=O)CC)CC1 (stereo not given) | - | - | - | -92 | ?
COCC(C)NC(=O)C1c2ccccc2Oc2ccccc21 (stereo not given) | - | - | -120 | - | -
CCc1cccc(NC(=O)CSc2ncccc2C(=O)Oc2ccccc2Cl)c1 | - | . | . | - | .
Cc1cc2oc(C(=O)N(Cc3ccco3)Cc3ccccc3Cl)c(C)c2cc1C | - | . | . | . | .
CCOCCCN(C)C1CCN(C(=O)c2oc3ccccc3c2NC(=O)Cc2ccc([N+](=O)[O-])cc2)CC1 | - | ? | - | - | -
CCOC(=O)C/C(C)=N\Nc1nc(-c2ccccc2)cs1 | - | -[15.4 µM] | - | - | 8.9µM
COC(=O)[C@H](Cc1ccccc1)NC(=O)[C@@]1(C)C[C@@H]1[C@@H](NC(=O)OCc1ccccc1)c1ccccc1 | - | . | -82 | . | -
CCN(CC)CCN | . | . | . | - | .
SMILES | RXFP1 agonist | gsp ag | TSHR antag | RXFP1 antagonist | gsp antag
CCOc1ccccc1NC(=O)CN1c2ccccc2S(=O)(=O)c2ccccc21 | - | . | . | - | .
COc1ccc(NS(=O)(=O)c2ccc3c(c2)Cc2ccccc2-3)cn1 | - | - | - | - | 28µM
O=C(O)c1cc(-c2ccncc2)nc2ccc(F)cc12 | - | . | - | . | .
CC(=O)c1cccc(NC(=O)CCc2nnc3ccc(NCc4ccco4)nn23)c1 | - | ? | - | - | -
N#C/C(=C/c1ccc(Sc2nc3ccccc3[nH]2)o1)c1cccc(Br)c1 | - | - | - | - | -
Cc1ccc(CNC(=O)CN(C)S(=O)(=O)c2ccc3c(c2)n(C)c(=O)c(=O)n3C)cc1 | - | - | - | -68.4 | -
CCc1ccc(-n2c(=O)c3c(C)c(C)sc3n(CC(=O)NCc3ccc(C)cc3)c2=O)cc1 | - | . | . | - | .
Nc1c(O)ccc2c1C(=O)c1ccccc1C2=O | - | - | - | -79.6 | 25.1µM
CC(Sc1nc2c(c(=O)[nH]1)CCCC2)C(=O)Nc1cc(C(F)(F)F)ccc1Cl (stereo not given) | - | . | . | - | .
O=C(COC(=O)COc1ccc(Cl)cc1)NCCCc1ccccc1 | . | -[15.4 µM] | - | - | -
CC1CCN(C(=O)CN(c2cccc(F)c2)S(C)(=O)=O)CC1 | - | -[15.4 µM] | - | - | -
CC(=O)Nc1ccc(NC(=O)CSc2nnc3ccc(-c4ccccn4)nn23)cc1 | - | -[15.4 µM] | - | -106 | -
CCc1ccc(NC(=O)CN(c2ccc(C)cc2)S(=O)(=O)c2cccs2)cc1 | - | . | . | . | .
COc1ccc(-c2csc(NC(=O)CSc3n[nH]c(C)n3)n2)cc1 | - | - | - | - | 35µM
Cc1ccc(NC(=O)Cn2c(=O)n(CCCS(=O)(=O)C3CCCCC3)c(=O)c3ccccc32)cc1F | - | . | . | . | .
CCOC(=O)c1ccc(N2C(=O)c3n[nH]c(-c4cccs4)c3C2c2ccc(OC)cc2OC)cc1 (stereo not given) | - | . | . | . | .
O=C(Nc1cc(Cl)ccc1O)c1cc(-c2ccc3c(c2)OCO3)on1 | - | . | . | - | .
Cc1cc(C)c(S(=O)(=O)N2CCN(c3ccccn3)CC2)c(C)c1 | - | -[15.4 µM] | - | -95.1 | -
O=C(/C=C/c1ccccc1Cl)c1cccnc1 | - | - | - | -72.0 | -
O=C(O)CN1C(=O)C=CC1=O | . | - | . | - | .
CCOC(=O)/C(=N\Nc1ccccc1Cl)N1CC(C)OC(C)C1 (stereo not given) | - | - | - | -67.3 | -
Cc1ccc(-n2cc(CNCCCn3cccn3)c(-c3cccc(C)c3)n2)cc1 | - | -[15.4 µM] | - | -64 | -
S=c1nc[nH]c2c1[nH]c1ccccc12 | 7.1µM | 13µM | - | - | -
Cc1cc(C(F)(F)F)c2sc(N)nc2n1 | - | - | - | - | -
FC(F)(F)c1cccc(Nc2nc3nonc3nc2Nc2ccc(Cl)cc2)c1 | - | . | . | -82.2 | .
SMILES | RXFP1 agonist | gsp ag | TSHR antag | RXFP1 antagonist | gsp antag
C/C(CC(=O)Nc1ccc2c(c1)OCCO2)=N\NC(=O)COc1ccc(C)cc1 | - | ? | - | -77 | -
Cn1c2c(c(=O)n3ncnc13)CCCC2 | 22µM | -[15.4 µM] | - | - | -
CCOC(=O)N1CCN(C(=O)c2cc3cc(Cl)ccc3[nH]2)CC1 | - | - | - | - | 50.1µM
S=c1nc[nH]c2c1[nH]c1ccc(Cl)cc12 | 3.2µM | ? | - | - | -
COCCCNC(=O)CSc1nc(-c2cccc(F)c2)[nH]c1-c1ccccc1 | - | . | . | - | .
Cc1cccc(-c2nc(SCCCOc3ccccc3Cl)n3[nH]c(=O)cc3n2)c1 | - | . | . | . | .
CCOC(=O)c1cccc(OCC(O)CNCCOc2ccccc2F)c1 (stereo not given) | - | - | -106 | - | -
